Screens as filed in PubChem.
Rows were chosen to be rich in hits. Some 9% of all compounds tested hit in one or more screens of this group.
ALDH1A1 inh – qHTS Assay for Inhibitors of Aldehyde Dehydrogenase 1 (ALDH1A1); Aldehyde dehydrogenase 1A1 (Homo sapiens), P00352; Purified ALDH1A1, NADH fluorescence, propionaldehyde substrate; Potency, µM (titrated, usually from 75.3 µM), inactives show at the highest dose activity, negative = inhibition, usual class: inhibitors; 220,000 tested, 7.3% active;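 note: potency is the fitted concentration of half-maximal effect; plate controls were no enzyme wells and a reference inhibitor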
IMPase cell inh – qHTS Assay for Identifying the Cell-Membrane Permeable IMPase Inhibitors; Inositol monophosphatase 1 (Rattus norvegicus), P97697; CHO-M1 cells, IP1 accumulation, HTRF TR-FRET ratio; inhibition (IP1 accumulation), % at 46.1 µM; 120,000 tested, under 10 active; AID 901, 2007; active = well fitted curve in the direction sought with a large enough effect in the signal ratio, not every such curve was filed as active; inconclusive = small, poorly fitted or top-dose-only effect, or a change in a side signal; inactive = no such curve, though single readings can be large or run the other way; the % refers to the signal ratio;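 note: cells stimulated with carbachol in lithium chloride buffer; plate controls were DMSO basal wells for no effect and reference inhibitor wells for full effect; higher means more IMPase inhibition seen as more IP1 and lower FRET ratio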
Target sequence (P97697 whole entry, looked up): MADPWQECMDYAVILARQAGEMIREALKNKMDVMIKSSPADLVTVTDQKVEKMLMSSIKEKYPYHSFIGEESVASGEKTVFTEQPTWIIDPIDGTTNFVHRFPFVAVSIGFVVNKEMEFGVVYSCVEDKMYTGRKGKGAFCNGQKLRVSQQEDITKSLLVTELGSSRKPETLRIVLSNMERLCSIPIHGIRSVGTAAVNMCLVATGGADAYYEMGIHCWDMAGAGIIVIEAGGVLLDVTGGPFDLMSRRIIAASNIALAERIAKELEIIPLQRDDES
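CHO-M1, 2000 cells/well, cultured 16–30 h; cpd up to 46 uM; carbachol (50 uM solution, stimulation buffer w/ 50 mM LiCl, pH 7.4), 30 min 37C; IP-One TR-FRET, 10 min RT; Ex 320/Em 665, 620; Hill-fit AC50.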
HPGD block – qHTS Assay for Inhibitors of HPGD (15-Hydroxyprostaglandin Dehydrogenase); Potency, µM, without a hit: at the highest dose activity change, negative = inhibition, usual class: inhibitors; AID 894, 2007; 15-hydroxyprostaglandin dehydrogenase [NAD(+)] (Homo sapiens), P15428; 150,000 tested, 4.3% active; purified HPGD, NADH fluorescence kinetic, PGE2 substrate; note: potency is the fitted concentration of half-maximal effect
Target sequence (P15428 whole entry, looked up): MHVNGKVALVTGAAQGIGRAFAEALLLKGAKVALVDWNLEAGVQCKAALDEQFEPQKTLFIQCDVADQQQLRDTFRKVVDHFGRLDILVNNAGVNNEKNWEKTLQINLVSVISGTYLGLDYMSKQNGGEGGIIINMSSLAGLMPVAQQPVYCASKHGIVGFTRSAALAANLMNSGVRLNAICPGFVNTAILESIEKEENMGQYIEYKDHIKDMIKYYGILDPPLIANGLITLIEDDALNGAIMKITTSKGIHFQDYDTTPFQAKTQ
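NADH formation kinetics: reaction with 30 uM PGE2 and 1 mM NAD+ (final), 20 nM enzyme, Tris-HCl pH 8 with Tween 20, after 15 min compound preincubation at room temperature. Fluorescence change, last versus first of five reads.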
Active calls of the source: *; ? = inconclusive; / = no result given; ! = not confirmed by another sample; [ ] = another dose, or the depositor's remark. Unless noted, calls come from the whole dose curve; as a rule, active = well fitted inhibition curve with a large enough effect (not every such curve was filed as active); inconclusive = small, poorly fitted or top-dose-only effect, or another doubt; inactive = no such curve, though single readings can be large or run the other way. Unless noted, % is set by controls: 0 for no effect and ±100 for the full control effect.

SMILES	ALDH1A1 inh	IMPase cell inh	HPGD block
CC(=O)O[C@H]1C(=O)[C@@]2(C)C([C@H](OC(=O)c3ccccc3)[C@]3(O)C[C@H](OC(=O)[C@H](O)[C@@H](NC(=O)c4ccccc4)c4ccccc4)C(C)=C1C3(C)C)[C@]1(OC(C)=O)CO[C@@H]1C[C@@H]2OC(=O)[C@H](C)NC(=O)c1ccc(-c2c3ccc(=O)cc-3oc3cc(O)ccc23)c(C(=O)O)c1 (stereo not given in full)	0%[13.5 µM]	/	-4%
COc1ccc(CN2C(=O)NC(=O)/C(=C/c3ccc([N+](=O)[O-])s3)C2=O)cc1	4µM*	/	/
Clc1ccc(C2=CCC[C@H]3CC[C@@H]2N3)cn1	10µM*	10	-14%
NC[C@@H](O)CSP(=O)(O)O	6%[13.5 µM]	/	-7%
N[C@@H](CCCCP(=O)(O)O)C(=O)O	10%	-1	-11%
O=C1NC(=O)[C@]2(Cc3ccccc3N3CCN(c4ccccc4)CC32)C(=O)N1c1ccccc1 (stereo not given in full)	25µM*	0	-9%
COc1ccc(OC)c(NC2=NCCS2)c1	-10%	/	/
COc1cc(CNC(=O)CCCC/C=C/C(C)C)ccc1O	2µM*!	5	-24%
COc1ccc(NC(=S)NCCN2CCOCC2)cc1	1.3µM*	/	/
CN1C(=O)C(=Cc2ccccc2OCc2ccc(C(=O)O)cc2)C(=O)N(C)C1=O	6%	/	/
COc1cccc(-n2c(/C=C/c3ccc(O)c(O)c3)nc3ccccc3c2=O)c1	25µM*	/	/
O=C1NC(=O)[C@]2(Cc3ccccc3N3CCN(c4ccccc4)CC32)C(=O)N1Cc1ccccc1 (stereo not given in full)	22µM*	-1	-17%
CN1CCN(Cc2ccc(N)cc2)CC1	-2%	/	/
C1=CC2C3C=CC(C3)C2C1 (stereo not given)	22µM*	/	-10%
O=C1NC(=O)N(Cc2ccccc2)C(=O)/C1=C/c1cnn(-c2ccccc2)c1	10µM*	/	/
C=C1C2C[C@]3(C4CC5[C@@]6(C)CC[C@H](O)[C@@]5(C3CC2=O)C4[N+]([O-])(CC)C6)[C@@H]1O (stereo not given in full)	6%	/	-3%
CCc1ccc(N2C(=O)NC(=O)/C(=C/c3cccn3CCOc3ccc(C)cc3)C2=O)cc1	7%	4	-7%
Cc1cccc(N2C(=O)/C(=C/N3CCN(C(=O)c4ccco4)CC3)C(=O)NC2=S)c1	?	-4	-14%
C=CC[C@]1(O)CCC2C3CCC4=CCCCC4C3CCC21C (stereo not given in full)	?	/	-10%
C=C1[C@@H](O)C2C=CC[C@H](C)C(=O)[C@@](C)(O)C=C[C@@H](OC(C)=O)[C@@]23C(=O)N[C@H](Cc2ccccc2)[C@@H]3[C@@H]1C (stereo not given in full)	-5%	2	-16%
COc1ccc(N2CC(C(=O)NCc3ccco3)CC2=O)cc1 (stereo not given)	25µM*	/	/
Cc1oc2ccc(OC(=O)N3CCOCC3)cc2c1C(=O)OC(C)C	4µM*	13	-9%
CN1[C@@H]2CC[C@H]1CC(OC(=O)N1Cc3ccccc3NC1=O)C2 (stereo not given in full)	-4%	/	-13%
c1ccc(N2CCCC3(CCNCC3)C2)nc1	?	/	-29%
CC(C)=CCSc1nnc([C@@H](N)Cc2c[nH]c3ccccc23)o1	?	6	-7%
SMILES	ALDH1A1 inh	IMPase cell inh	HPGD block
O=C(Nc1cccc(OC(=O)N2CCOCC2)c1)N1CCOCC1	6%	-10	-5%
CCN(CC)c1ncnc2c1ncn2[C@@H]1O[C@@H](COP(=O)(O)OP(=O)(O)C(Br)(Br)P(=O)(O)O)[C@H](O)[C@@H]1O	/	-3	/
O=C1NC(=O)C(=Cc2cc([N+](=O)[O-])ccc2N2CCCCC2)C(=O)N1	-8%	/	/
C#CCN[C@@H](C)Cc1ccccc1	/	-1	/
CCOC(=O)c1sc(/N=C/c2c(O)n(-c3ccccc3)c(=O)[nH]c2=O)c(C#N)c1C	11µM*	-7	25µM*
C=CCN1C(=O)NC(=O)/C(=C/c2cc3c4c(c2)CCCN4CCC3)C1=O	0.89µM*	/	14µM*
O=C(Oc1ccccc1)N1CCC2(CCN(Cc3nccs3)CC2)CC1	-10%	/	-1%
O=[N+]([O-])c1ccc(-c2ccc(C=Nc3cccc4ccccc34)o2)cc1	?	6[0.0738 µM]	?
N#C/C(=C\c1ccc(O)c(O)c1)C(N)=S	2.2µM*	?	8.9µM*
O=C(Cl)c1ccccc1F	?	/	-14%
O=c1c2ccccc2nc(-c2ccco2)n1-c1ccccn1	-6%	-6	-2%
CC(C)=CCCC1(C)C=Cc2c(O)c3c(c(CC=C(C)C)c2O1)OC12C(=CC4CC1C(C)(C)OC2(C/C=C(/C)C(=O)O)C4=O)C3=O (stereo not given)	-6%	/	?
CCN(CC)c1ccc(CC2C(=O)N(C)C(=O)N(C)C2=O)cc1	4.5µM*	-2	-13%
NCCc1c[nH]c2ccc(OC(=O)C(=O)O)cc12	-16%[13.5 µM]	/	-13%
Clc1ccc(C(Cl)(Cl)Cl)cc1Cl	0%	/	1%
CCN1C[C@]2(C)CC[C@H](OC)[C@]34C5C[C@@H]6CC[C@@](O)(C5C(=O)O6)C(C13)[C@@H](OC(=O)c1ccccc1)C24	3%	/	-4%
CCC[CH2][Sn]([Cl])([Cl])[Cl]	?	/	-3%
CC(O)(CS(=O)(=O)c1cccc(C(F)(F)F)c1)C(=O)Nc1cccc(C(F)(F)F)c1 (stereo not given)	2%	1	-8%
O=C(CNC(=O)c1ccccc1Cl)Nc1ccc(Br)cc1C(=O)c1ccccc1	-5%	2	28µM*
COc1ccc(N2C(=O)NC(=O)/C(=C\c3ccc([N+](=O)[O-])s3)C2=O)cc1	40µM*	/	/
CN1C(=O)NC(=O)[C@]2(Cc3ccccc3N3CCN(c4ccccc4)CC32)C1=O (stereo not given in full)	25µM*	-3	-12%
CN1CCCC(C(=O)c2ccccc2)C1 (stereo not given)	8%	?	-8%
Clc1cncc(N2CCNCC2)n1	22%	2	?
CCOP(=S)(OCC)Oc1cc(C)oc(=O)c1	7.9µM*	/	/
CC(=O)OCC(=O)C1CCC2C3CC=C4CC(O)CC[C@@]4(C)C3CC[C@]12C (stereo not given in full)	?	/	-12%
SMILES	ALDH1A1 inh	IMPase cell inh	HPGD block
S=C(c1ccc(Cl)cc1)N1CCOCC1	?	2	22µM*
C/C(=C\[C@@H](N)C(=O)O)CP(=O)(O)O	-5%	1	-11%
COc1cc(C2c3cc4c(cc3C(O)C3COC(=O)C23)OCO4)cc(OC)c1O (stereo not given)	5%	/	-4%
Cc1ccc(-n2nnnc2SCC(=O)Nc2sc(C)c(C)c2C#N)cc1C	16µM*	?	-20%
O=C(O)c1ccccc1-c1c2cc(Br)c(=O)cc-2oc2[c]([Hg])c(O)c(Br)cc12	4.5µM*	23[20.6 µM]	2.2µM*
O=c1[nH]c(=O)n(-c2ccccc2)c(O)c1/C=C/C=Nc1ccccc1	4%	-4	-13%
Oc1ccccc1O	14µM*	5	18µM*
Nc1ccc(Br)cc1	?	/	-11%
CCCCCn1c(SCCCC)nc2c1c(=O)[nH]c(=O)n2C	20µM*	-1	14µM*
COC(=O)N1CCC2(CCN(CC(C)C)CC2)CC1	2%	/	-7%
COc1ccc(CC2C(=O)N(C)C(=O)N(C)C2=O)c(OC)c1	-16%	14	-4%
CC1CC(OP(O)(=S)c2ccc(N(C)C)cc2NC(=O)c2cccs2)CC(C)(C)C1 (stereo not given)	4µM*	/	/
O=C(CCN1CCOCC1)NCC(=O)Nc1ccc(Br)cc1C(=O)c1ccccc1	5%	-7	-11%
